Holding throughout (test): DAPPL (digital affinity profiling via proximity ligation, sequencing); 10 mM Tris-HCl pH 7.5, 50 mM NaCl, 1 mM DTT, 4% glycerol, room temperature, 30 min; GST-TFs on glutathione beads, 16-mer random dsDNA library, 0.1% formaldehyde crosslink after washing; high values mean tight binding
In one assay the target is T1, FEV (Homo sapiens, UniProt Q99581 1-238).
T1 sequence: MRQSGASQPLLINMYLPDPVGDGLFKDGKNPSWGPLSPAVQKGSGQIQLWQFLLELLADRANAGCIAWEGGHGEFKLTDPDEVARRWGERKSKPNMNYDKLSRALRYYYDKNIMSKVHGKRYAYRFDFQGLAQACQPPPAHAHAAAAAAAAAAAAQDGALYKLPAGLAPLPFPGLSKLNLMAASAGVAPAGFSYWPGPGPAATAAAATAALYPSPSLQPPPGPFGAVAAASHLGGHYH
As to conditions: protein: recombinant; tags: N-terminal GST; dsDNA, one strand shown. A digest of the protocol:
(§1)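 Binding signal is each hexamer's read frequency for a factor divided by its frequency in the tag-only sample. The factors were GST-fused human transcription factors from yeast, captured on glutathione beads, DNA-barcoded and pooled with that sample. Pools were incubated with 200 nmole of a random double-stranded 16-mer DNA library in Tris/NaCl/DTT/glycerol buffer at room temperature for 30 min, then washed, crosslinked with 0.1% formaldehyde, proximity-ligated with BsaI/T4 ligase (1 h, 37 °C), PCR-amplified and sequenced on an Illumina NextSeq500.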

In the next assay the target is ETV5 (Homo sapiens, UniProt P41161 1-510). The conditions noted are these: protein: recombinant; tags: N-terminal GST; dsDNA, one strand shown. The method in brief:
as §1

For a further assay, the target named is HSF1 (Homo sapiens, UniProt Q00613 1-529). As to conditions: protein: recombinant; tags: N-terminal GST; chain copies: 3; dsDNA, one strand shown. The method in brief:
as §1

For the next assay, the target named is T2, SPIC (Homo sapiens, UniProt Q8N5J4 1-248).
T2 sequence: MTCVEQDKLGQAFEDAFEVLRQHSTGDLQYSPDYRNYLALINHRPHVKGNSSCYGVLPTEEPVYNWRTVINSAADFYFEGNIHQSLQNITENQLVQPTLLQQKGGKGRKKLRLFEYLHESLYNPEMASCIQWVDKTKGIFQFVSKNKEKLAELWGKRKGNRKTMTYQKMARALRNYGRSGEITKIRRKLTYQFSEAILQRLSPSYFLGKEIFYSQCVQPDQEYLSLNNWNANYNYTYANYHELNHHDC
As to conditions: protein: recombinant; tags: N-terminal GST; dsDNA, one strand shown. A digest of the protocol: as §1

For the next assay, the target named is ELF4 (Homo sapiens, UniProt Q99607 1-663). The conditions noted are these: protein: recombinant; tags: N-terminal GST; dsDNA, one strand shown. A digest of the protocol:
as §1

The target in the next assay is T3, ELK4 (Homo sapiens, UniProt P28324-2 1-405).
T3 sequence: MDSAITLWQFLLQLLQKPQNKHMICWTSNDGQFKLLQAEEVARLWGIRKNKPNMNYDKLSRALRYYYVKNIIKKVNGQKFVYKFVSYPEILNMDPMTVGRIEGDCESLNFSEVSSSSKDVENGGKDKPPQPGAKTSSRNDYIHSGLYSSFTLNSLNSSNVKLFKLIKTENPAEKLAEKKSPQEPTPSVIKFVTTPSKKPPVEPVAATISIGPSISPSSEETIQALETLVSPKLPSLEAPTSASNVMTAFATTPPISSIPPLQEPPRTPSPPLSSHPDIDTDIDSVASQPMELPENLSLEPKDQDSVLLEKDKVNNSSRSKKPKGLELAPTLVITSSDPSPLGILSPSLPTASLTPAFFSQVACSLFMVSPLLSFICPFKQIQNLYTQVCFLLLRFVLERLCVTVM
The conditions noted are these: protein: recombinant; tags: N-terminal GST; dsDNA, one strand shown. A digest of the protocol:
as §1

For the next assay, the target named is T4, ETV2 (Homo sapiens, UniProt O00321 1-342).
T4 sequence: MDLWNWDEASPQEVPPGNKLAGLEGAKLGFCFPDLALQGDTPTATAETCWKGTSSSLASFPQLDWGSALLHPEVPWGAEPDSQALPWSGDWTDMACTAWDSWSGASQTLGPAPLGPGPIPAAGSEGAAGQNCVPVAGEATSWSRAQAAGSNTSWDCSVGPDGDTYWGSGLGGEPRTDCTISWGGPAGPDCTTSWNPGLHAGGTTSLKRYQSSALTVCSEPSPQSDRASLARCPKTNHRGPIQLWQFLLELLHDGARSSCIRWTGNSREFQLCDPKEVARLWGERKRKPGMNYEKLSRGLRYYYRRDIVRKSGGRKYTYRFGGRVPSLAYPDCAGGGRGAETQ
The conditions noted are these: protein: recombinant; tags: N-terminal GST; dsDNA, one strand shown. A digest of the protocol: as §1

Another assay addresses T5, ELF3 (Homo sapiens, UniProt P78545 1-371).
T5 sequence: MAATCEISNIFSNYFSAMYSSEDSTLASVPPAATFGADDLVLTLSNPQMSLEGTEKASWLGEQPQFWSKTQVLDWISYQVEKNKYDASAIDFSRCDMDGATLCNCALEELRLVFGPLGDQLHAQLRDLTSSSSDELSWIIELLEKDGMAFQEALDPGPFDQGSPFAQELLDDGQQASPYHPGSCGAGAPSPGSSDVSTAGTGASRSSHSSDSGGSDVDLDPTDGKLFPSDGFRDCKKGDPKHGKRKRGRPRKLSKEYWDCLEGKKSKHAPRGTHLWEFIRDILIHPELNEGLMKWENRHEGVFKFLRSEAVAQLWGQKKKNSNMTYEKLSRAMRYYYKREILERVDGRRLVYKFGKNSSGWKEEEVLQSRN
As to conditions: protein: recombinant; tags: N-terminal GST; dsDNA, one strand shown. A digest of the protocol: as §1

The next assay concerns the target CRX (Homo sapiens, UniProt O43186 1-299). As to conditions: protein: recombinant; tags: N-terminal GST; dsDNA, one strand shown. The method in brief:
as §1

A further assay concerns the target ETV1 (Homo sapiens, UniProt P50549 1-477). The conditions noted are these: protein: recombinant; tags: N-terminal GST; dsDNA, one strand shown. The method in brief: as §1
The target of another assay is T6, ERF (Homo sapiens, UniProt P50548 1-548).
T6 sequence: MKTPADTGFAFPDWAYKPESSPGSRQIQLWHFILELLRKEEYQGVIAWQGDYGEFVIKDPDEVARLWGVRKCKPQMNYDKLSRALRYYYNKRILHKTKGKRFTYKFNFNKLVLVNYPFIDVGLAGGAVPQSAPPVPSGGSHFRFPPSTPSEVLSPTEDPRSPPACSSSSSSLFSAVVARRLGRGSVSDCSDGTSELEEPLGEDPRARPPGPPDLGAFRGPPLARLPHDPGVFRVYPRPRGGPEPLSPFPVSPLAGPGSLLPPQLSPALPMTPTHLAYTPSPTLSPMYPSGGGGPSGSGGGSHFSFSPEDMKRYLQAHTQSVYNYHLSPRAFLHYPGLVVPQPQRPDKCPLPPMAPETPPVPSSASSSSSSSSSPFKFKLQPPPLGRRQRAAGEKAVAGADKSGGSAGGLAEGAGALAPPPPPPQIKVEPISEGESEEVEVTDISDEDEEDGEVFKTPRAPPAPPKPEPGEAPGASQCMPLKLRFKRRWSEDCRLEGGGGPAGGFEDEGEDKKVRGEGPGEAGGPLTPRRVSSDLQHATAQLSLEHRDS
As to conditions: protein: recombinant; tags: N-terminal GST; dsDNA, one strand shown. A digest of the protocol:
as §1

For a further assay, the target named is T7, ETV3L (Homo sapiens, UniProt Q6ZN32 1-361).
T7 sequence: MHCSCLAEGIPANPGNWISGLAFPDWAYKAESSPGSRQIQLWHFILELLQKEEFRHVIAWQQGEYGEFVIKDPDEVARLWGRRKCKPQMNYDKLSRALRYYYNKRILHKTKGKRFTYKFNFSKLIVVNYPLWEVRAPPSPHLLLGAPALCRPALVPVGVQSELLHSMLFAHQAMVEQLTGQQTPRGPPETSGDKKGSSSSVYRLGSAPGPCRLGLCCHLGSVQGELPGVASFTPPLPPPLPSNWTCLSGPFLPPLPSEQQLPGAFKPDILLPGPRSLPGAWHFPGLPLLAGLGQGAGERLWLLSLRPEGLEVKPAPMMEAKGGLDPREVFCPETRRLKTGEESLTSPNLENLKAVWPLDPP
As to conditions: protein: recombinant; tags: N-terminal GST; dsDNA, one strand shown. The method in brief:
as §1

A further assay concerns the target T8, ETS2 (Homo sapiens, UniProt P15036 1-469).
T8 sequence: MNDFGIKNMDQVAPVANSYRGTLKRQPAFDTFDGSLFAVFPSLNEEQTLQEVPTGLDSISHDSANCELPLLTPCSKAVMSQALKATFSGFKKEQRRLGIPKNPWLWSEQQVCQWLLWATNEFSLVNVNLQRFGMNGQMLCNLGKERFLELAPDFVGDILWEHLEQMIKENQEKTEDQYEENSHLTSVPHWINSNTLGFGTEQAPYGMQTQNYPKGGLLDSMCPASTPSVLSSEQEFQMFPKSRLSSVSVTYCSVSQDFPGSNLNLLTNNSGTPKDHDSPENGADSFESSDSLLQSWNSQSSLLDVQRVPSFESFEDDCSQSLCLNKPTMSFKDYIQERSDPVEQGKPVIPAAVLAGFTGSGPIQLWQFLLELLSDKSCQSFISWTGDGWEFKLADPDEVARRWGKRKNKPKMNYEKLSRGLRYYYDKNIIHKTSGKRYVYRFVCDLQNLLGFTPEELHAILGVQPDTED
The conditions noted are these: protein: recombinant; tags: N-terminal GST; dsDNA, one strand shown. The method in brief: as §1

The next assay concerns the target T9, SPDEF (Homo sapiens, UniProt O95238 1-335).
T9 sequence: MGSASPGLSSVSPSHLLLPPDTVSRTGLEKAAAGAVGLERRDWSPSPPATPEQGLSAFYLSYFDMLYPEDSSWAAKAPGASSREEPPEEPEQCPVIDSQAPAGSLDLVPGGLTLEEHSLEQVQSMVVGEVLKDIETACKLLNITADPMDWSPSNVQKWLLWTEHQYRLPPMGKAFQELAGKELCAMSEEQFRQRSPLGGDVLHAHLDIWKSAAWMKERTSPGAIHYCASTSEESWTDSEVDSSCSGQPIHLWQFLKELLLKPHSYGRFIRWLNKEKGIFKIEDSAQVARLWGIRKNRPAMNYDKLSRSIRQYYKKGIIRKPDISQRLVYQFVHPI
As to conditions: protein: recombinant; tags: N-terminal GST; dsDNA, one strand shown. The method in brief:
as §1

In a further assay the target is T10, ETV7 (Homo sapiens, UniProt Q9Y603 1-341).
T10 sequence: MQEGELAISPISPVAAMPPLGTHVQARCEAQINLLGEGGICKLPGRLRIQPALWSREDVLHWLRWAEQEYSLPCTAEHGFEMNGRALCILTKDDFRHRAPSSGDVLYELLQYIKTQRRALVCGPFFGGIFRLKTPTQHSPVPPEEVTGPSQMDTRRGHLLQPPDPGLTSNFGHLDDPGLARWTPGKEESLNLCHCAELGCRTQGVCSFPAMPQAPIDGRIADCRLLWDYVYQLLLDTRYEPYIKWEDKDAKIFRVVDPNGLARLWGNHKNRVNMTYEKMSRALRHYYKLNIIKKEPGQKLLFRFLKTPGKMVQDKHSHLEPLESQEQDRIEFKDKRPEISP
The conditions noted are these: protein: recombinant; tags: N-terminal GST; dsDNA, one strand shown. The method in brief: as §1

The target in another assay is T11, ELF5 (Homo sapiens, UniProt Q9UKW6-2 1-255).
T11 sequence: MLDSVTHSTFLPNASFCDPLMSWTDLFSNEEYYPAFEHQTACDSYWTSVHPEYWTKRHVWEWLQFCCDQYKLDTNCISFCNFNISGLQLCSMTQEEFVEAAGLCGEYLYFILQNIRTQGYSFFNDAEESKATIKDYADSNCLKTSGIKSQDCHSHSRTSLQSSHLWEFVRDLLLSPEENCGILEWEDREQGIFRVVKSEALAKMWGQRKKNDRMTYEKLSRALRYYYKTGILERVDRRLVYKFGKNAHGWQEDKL
As to conditions: protein: recombinant; tags: N-terminal GST; dsDNA, one strand shown. A digest of the protocol:
as §1

The target of another assay is T12, ETV3 (Homo sapiens, UniProt P41162-2 1-143).
T12 sequence: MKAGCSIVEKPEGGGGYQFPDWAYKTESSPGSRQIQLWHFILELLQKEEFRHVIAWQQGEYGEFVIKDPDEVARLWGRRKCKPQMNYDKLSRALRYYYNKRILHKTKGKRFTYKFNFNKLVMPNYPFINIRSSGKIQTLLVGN
As to conditions: protein: recombinant; tags: N-terminal GST; dsDNA, one strand shown. The method in brief:
as §1

For another assay, the target named is ETV6 (Homo sapiens, UniProt P41212 1-452). The conditions noted are these: protein: recombinant; tags: N-terminal GST; dsDNA, one strand shown. A digest of the protocol: as §1

This is an account of results in PMC7862700, “An all-to-all approach to the identification of sequence-specific readers for epigenetic DNA modifications on cytosine”.

Sequence of CRX (O43186 whole entry): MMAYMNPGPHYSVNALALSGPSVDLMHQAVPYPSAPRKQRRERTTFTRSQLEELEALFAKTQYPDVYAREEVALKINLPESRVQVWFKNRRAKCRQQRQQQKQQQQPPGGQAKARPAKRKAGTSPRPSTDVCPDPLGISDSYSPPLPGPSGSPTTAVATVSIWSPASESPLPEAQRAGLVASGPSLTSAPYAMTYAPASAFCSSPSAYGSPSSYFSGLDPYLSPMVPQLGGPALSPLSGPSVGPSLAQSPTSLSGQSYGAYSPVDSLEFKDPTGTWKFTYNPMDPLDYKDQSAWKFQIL
Sequence of ETV1 (P50549 whole entry): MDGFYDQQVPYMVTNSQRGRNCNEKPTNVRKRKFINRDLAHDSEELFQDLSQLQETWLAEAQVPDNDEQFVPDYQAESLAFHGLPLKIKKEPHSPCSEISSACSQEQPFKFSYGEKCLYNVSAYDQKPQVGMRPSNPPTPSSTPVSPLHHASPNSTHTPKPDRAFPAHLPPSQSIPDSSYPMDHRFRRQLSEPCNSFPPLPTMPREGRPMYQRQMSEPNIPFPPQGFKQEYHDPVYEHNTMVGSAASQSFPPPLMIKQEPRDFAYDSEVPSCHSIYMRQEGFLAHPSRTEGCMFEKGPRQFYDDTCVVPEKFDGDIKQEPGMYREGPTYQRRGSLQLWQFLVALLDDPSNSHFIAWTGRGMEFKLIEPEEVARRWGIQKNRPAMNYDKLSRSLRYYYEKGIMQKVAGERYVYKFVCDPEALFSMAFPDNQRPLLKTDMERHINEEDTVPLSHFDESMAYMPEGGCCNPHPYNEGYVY
Sequence of ETV5 (P41161 whole entry): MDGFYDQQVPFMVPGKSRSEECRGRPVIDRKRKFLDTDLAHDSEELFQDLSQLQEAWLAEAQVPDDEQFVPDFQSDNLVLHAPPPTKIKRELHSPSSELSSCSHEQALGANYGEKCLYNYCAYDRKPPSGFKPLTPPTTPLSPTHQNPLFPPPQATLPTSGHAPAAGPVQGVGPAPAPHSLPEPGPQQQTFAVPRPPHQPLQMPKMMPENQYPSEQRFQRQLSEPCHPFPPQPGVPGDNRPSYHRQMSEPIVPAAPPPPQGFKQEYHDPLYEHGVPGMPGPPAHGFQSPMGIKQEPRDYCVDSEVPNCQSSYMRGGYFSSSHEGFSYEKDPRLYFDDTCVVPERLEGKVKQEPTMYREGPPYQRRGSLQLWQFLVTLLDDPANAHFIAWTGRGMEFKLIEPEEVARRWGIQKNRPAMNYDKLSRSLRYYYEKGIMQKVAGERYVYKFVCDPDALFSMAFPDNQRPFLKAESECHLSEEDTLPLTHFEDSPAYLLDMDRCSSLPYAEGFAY
Sequence of ELF4 (Q99607 whole entry): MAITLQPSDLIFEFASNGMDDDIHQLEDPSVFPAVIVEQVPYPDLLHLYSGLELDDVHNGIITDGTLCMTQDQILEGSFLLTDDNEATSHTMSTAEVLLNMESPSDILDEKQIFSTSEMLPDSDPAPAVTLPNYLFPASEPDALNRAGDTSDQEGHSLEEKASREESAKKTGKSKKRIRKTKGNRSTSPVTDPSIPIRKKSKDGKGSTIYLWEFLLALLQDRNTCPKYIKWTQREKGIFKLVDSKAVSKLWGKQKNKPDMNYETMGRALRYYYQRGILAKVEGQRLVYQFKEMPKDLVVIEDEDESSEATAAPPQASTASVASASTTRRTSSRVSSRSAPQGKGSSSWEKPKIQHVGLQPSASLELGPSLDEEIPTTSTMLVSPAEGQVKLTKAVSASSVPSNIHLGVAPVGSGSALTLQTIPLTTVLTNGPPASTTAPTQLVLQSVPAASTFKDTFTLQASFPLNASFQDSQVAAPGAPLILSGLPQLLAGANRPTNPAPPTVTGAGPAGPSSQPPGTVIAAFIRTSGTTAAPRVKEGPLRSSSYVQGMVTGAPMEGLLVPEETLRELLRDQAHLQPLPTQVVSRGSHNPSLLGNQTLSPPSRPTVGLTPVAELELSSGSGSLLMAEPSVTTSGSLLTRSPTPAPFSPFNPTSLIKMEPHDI
Sequence of HSF1 (Q00613 whole entry): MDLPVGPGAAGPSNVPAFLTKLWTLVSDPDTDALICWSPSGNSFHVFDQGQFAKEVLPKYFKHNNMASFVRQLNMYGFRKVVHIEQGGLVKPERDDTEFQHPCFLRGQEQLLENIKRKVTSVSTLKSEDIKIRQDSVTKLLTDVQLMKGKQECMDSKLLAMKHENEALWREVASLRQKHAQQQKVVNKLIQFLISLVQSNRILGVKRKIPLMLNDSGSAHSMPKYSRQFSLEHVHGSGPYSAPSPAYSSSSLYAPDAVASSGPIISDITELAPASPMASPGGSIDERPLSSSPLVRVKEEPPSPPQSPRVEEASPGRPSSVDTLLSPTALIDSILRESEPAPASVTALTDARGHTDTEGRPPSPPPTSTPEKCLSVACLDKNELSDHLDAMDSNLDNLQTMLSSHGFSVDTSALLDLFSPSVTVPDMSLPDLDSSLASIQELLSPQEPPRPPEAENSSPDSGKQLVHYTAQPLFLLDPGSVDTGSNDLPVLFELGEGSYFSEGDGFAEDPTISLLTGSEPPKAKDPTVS
Sequence of ETV6 (P41212 whole entry): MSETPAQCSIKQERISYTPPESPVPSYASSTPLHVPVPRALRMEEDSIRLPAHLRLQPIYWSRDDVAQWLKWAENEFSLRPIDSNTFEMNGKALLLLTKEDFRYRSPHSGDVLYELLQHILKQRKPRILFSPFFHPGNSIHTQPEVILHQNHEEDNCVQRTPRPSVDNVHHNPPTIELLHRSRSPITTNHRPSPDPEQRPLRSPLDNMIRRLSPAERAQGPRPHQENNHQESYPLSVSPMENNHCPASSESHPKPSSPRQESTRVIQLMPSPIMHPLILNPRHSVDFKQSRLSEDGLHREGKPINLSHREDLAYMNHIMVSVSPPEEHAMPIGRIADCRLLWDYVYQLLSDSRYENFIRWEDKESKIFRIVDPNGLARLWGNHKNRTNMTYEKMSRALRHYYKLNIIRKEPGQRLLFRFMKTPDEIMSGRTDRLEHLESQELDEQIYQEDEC

Turning to GCTTTA, the binding signal with FEV is 1.04 fold enrichment (6-mer frequency, TF over GST control); in the assay with ETV5 it was 1.06 fold enrichment (6-mer frequency, TF over GST control); in the assay with HSF1, 1.25 fold enrichment (6-mer frequency, TF over GST control); with SPIC it was 1.13 fold enrichment (6-mer frequency, TF over GST control); in the assay with ELF4, 1.14 fold enrichment (6-mer frequency, TF over GST control); in the assay with ELK4 it was 1.2 fold enrichment (6-mer frequency, TF over GST control). Besides, the binding signal is 1.16 fold enrichment (6-mer frequency, TF over GST control) with ETV2; 1.13 fold enrichment (6-mer frequency, TF over GST control) with ELF3; 1.81 fold enrichment (6-mer frequency, TF over GST control) with CRX; 1.06 fold enrichment (6-mer frequency, TF over GST control) in the assay with ETV1; 1.25 fold enrichment (6-mer frequency, TF over GST control) with ERF; 1.15 fold enrichment (6-mer frequency, TF over GST control) with ETV3L. Moreover, the binding signal with ETS2 is 1.2 fold enrichment (6-mer frequency, TF over GST control); with SPDEF, 1.06 fold enrichment (6-mer frequency, TF over GST control); in the assay with ETV7, 1.19 fold enrichment (6-mer frequency, TF over GST control); with ELF5 it was 1.08 fold enrichment (6-mer frequency, TF over GST control); with ETV3, 1.13 fold enrichment (6-mer frequency, TF over GST control); with ETV6 it was 1.1 fold enrichment (6-mer frequency, TF over GST control).
